Activity calls are given as the source filed them.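 Rule for the calls, unless noted: active = compound raises insulin release from rat beta cells at 5 mM glucose, no numeric limit stated; inactive = the rest.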
How the values were obtained:
[1] = stimulators of nuclear beta-catenin in C2C12, primary screen, imaging, WNT3A-conditioned medium, mouse C2C12, NPC library (AID 1117326; in the data active = nuclear beta-catenin stimulation mostly above about 4.2%, no sharp cut-off; inactive = mostly below about 10%; note: reference of the scale not given here); settings: stronger effect = higher value
[2] = stimulators of insulin release from INS-1E, primary screen, cell-based, 5 mM glucose, NPC library (AID 1117329); settings: rat INS-1E insulin secretion, at 10 µM, stronger effect = higher value; note: reference of the scale not given here
[3] = growth inhibition of GSK3B-pretreated HCT116 cells – cell-based, CellTiter-Glo, 0.2 to 20 µM (AID 1117336;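 active = compounds lowering colon cancer cell viability after pretreatment blocking the GSK3B kinase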); settings: HCT116 viability after GSK3B inhibitor, at 20 µM, stronger effect = higher value
[4] = inhibition of endothelial tube formation, primary screen, imaging, VEGF stimulated, CD31 staining, tube area, NPC library (AID 1117340;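 active = compound that reduces growth-factor-driven endothelial tube area in a mixed cell culture, no cutoff stated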); settings: VEGF-stimulated ADSC/ECFC co-culture, at 10 µM, stronger effect = higher value
[5] = glucagon-like peptide 1 release enhancers, primary assay, NCI-H716 cell line, NPC library (AID 1117341;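 active = compound raises GLP1 secretion from the human gut endocrine cells, with no numeric limit stated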; note: reference of the scale not given here); settings: NCI-H716 cells, at 10 µM, stronger effect = higher value
[6] = HCT116 colon cancer cell growth inhibition, primary screen, CellTiter-Glo luminescence, NPC library (AID 1117342;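 active = compounds that lower survival of HCT116 colon cancer cells in the luminescence readout, no numeric limit stated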); settings: at 20 µM (top of the series)
[7] = CellTiter-Glo luminescent readout of SW480 viability loss, NPC library primary (AID 1117343;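 active = compounds that lower viability of the colon cancer cells in the luminescence readout, with no numeric limit stated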); settings: CellTiter-Glo luminescence; at 20 µM (top of the series)
[8] = decreased DLD-1 cellular survival, CellTiter-Glo luminescent readout, NPC compound collection, primary HTS (AID 1117346;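 active = compounds that lower survival of DLD-1 colon cancer cells in the luminescence readout, no cutoff given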); settings: DLD-1 viability, CellTiter-Glo luminescence; at 20 µM (top of the series)

Compound	nuclear beta-catenin stimulation ([1]; at 10 µM)	nuclear beta-catenin stimulation ([1]; stimulation, at 2 µM) [%]	insulin secretion stimulation [2]	viability decrease [3]	tube area decrease [4]	GLP1 secretion stimulation [5]	inhibition of viability [6]	viability decrease (inhibition) [7]	viability decrease (inhibition) [8]
CC(=O)N(CC(=O)N(C)C)c1ccccc1	-1.1% (inactive)	3.8	-0.5% (inactive)	-5.9% (inactive)	3.9% (inactive)	-1.1% (inactive)	-4.93% (inactive)	36.7% (inactive)	-21.1% (inactive)
O=C(NCCc1c[nH]c2ccccc12)c1cccnc1	1% (inactive)	1.7	-2.7% (inactive)	6.55% (inactive)	35.9% (inactive)	0.6% (inactive)	-5.5% (inactive)	71.3% (active)	-0.95% (inactive)
O=C(CN1CCNCC1)NC1CCCCC1	-0.7% (inactive)	0.3	5% (inactive)	-3.9% (inactive)	13.7% (inactive)	1% (inactive)	7.2% (inactive)	16.3% (inactive)	4.5% (active)
O=C(O)Cc1cn(-c2ccccc2)nc1-c1ccc(Cl)cc1	8.7% (inactive)	1.2	0.6% (inactive)	20.4% (inactive)	-3.1% (inactive)	-0.7% (inactive)	16.8% (inactive)	16.1% (active)	7.8% (inactive)
COC(=O)c1cccnc1	1% (inactive)	1.1	-1.6% (inactive)	-2.7% (inactive)	-14.2% (inactive)	1.1% (inactive)	-7.2% (inactive)	17.2% (inactive)	1.25% (inactive)
CC(=O)O[C@H]1CC[C@@]2(C)C(=CC[C@@H]3[C@@H]2CC[C@]2(C)C(C(C)=O)=CC[C@@H]32)C1	3.7% (inactive)	0.6	0.2% (inactive)	48% (inactive)	9.9% (inactive)	-2% (inactive)	25.8% (inactive)	60.1% (active)	14.9% (inactive)
Cc1cc(O)cc2c1O[C@](C)(CCC[C@H](C)CCC[C@H](C)CCCC(C)C)CC2	-1.3% (inactive)	-2	3.8% (inactive)	12.5% (inactive)	6.7% (inactive)	0% (inactive)	14.3% (inactive)	-12.8% (inactive)	-10.9% (inactive)
COc1ccnc2c1CCCCC2S(=O)c1nc2ccccc2[nH]1 (stereo unspecified)	-0.3% (inactive)	3	1.6% (inactive)	-54.1% (inactive)	13.2% (inactive)	9.2% (inactive)	27.5% (inactive)	31.6% (inactive)	11.3% (inactive)
O=c1[nH]c(=O)n([C@H]2O[C@H](CO)[C@@H](O)[C@@H]2O)cc1/C=C\Br	0.8% (inactive)	-0.6	3.5% (inactive)	-12.2% (inactive)	-20.7% (inactive)	1.5% (inactive)	-27.5% (inactive)	-23.9% (inactive)	2.6% (inactive)
CCCCC(CC)CNC(=O)CC(C)OC(=O)CCC(=O)O (stereo unspecified)	-1.8% (inactive)	-0.8	4% (inactive)	-11.7% (inactive)	0.6% (inactive)	-1% (inactive)	4.5% (inactive)	4.5% (inactive)	-7.8% (inactive)
O=C1C(c2[nH]c3ccccc3c2O)=Nc2ccccc21	-0.7% (inactive)	1.4	1.2% (inactive)	18.2% (inactive)	27.2% (inactive)	0.5% (inactive)	16.9% (inactive)	24.1% (inactive)	0.2% (inactive)
CC(=O)Nc1ccc(/C=N/NC(N)=S)cc1	0.3% (inactive)	0.5	-2.3% (inactive)	-4.65% (inactive)	-8.1% (inactive)	4.3% (inactive)	13.3% (inactive)	13% (inactive)	-1.8% (inactive)
Cc1cc(O)c(Cl)c(C)c1Cl	0.8% (inactive)	-0.1	-1.8% (inactive)	-24.1% (inactive)	7.2% (inactive)	-2% (inactive)	-6.7% (inactive)	-0.8% (inactive)	-12.3% (inactive)
NC(=O)C(=O)N/N=C/c1ccc([N+](=O)[O-])o1	4.5% (inactive)	1.5	-3.3% (inactive)	17.6% (inactive)	28.8% (inactive)	-1.5% (inactive)	0.3% (inactive)	89.2% (active)	23.6% (inactive)

From PubChem BioAssay
